Here are results for 10 molecules from PubChem BioAssay (Tox21).

Assay [1] is described as follows: qHTS assay to identify small molecule agonists of the vitamin D receptor (VDR) signaling pathway - cell viability counter screen (AID 743224). Also: % is scaled to controls: 0 for no effect and ±100 for the full control effect; nearly all actives have a fitted effect of over 50% in size. Summed up: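 VDR-bla cell line, quantitative HTS format; 16 h compound incubation (37C, 5% CO2); ATP-based CellTiter-Glo luminescence measured in the reporter assay wells.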
Assay [2] can be described thus: qHTS assay to identify small molecule agonists of the NFkB signaling pathway - cell viability counter screen (AID 1159515; calls by dose curve; also: nearly all actives have a fitted effect of over 55% in size; also: potency is read from the fitted curve at half-maximal effect; as to activity, negative = cytotoxic: % is scaled to controls: 0 for no effect and ±100 for the full control effect). Summed up: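 Viability in NFkB-bla ME-180 cells was measured by CellTiter-Glo luminescence, 30 min room temperature, in wells already treated 5 hr with compounds and read for reporter FRET.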
Assay [3] is described as follows: qHTS assay to identify small molecule agonists of the endoplasmic reticulum stress response signaling pathway (AID 1159516; active = well fitted activation curve with a large enough effect in the signal ratio in the repeat runs, not every such curve was filed as active; the % refers to the signal ratio; also: % is scaled to controls: 0 for no effect and ±100 for the full control effect). The method, boiled down:
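ER stress element reporter (bla) in HeLa. 1,500 cells/well, overnight attachment; 5 hr compound; 2 hr RT substrate; dual-emission fluorescence.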

A short description of assay [4]: qHTS assay to identify small molecule antagonists of the retinoid-related orphan receptor gamma (ROR-gamma) signaling pathway - cell viability counter screen (AID 1159520). Also: % is scaled to controls: 0 for no effect and ±100 for the full control effect; nearly all actives have a fitted effect of over 50% in size. Summed up: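 Cytotoxicity was read from cellular ATP (CellTiter-Glo luminescence) after 16 hr at 37 C with 1 uM doxycycline induction. The inducer was added 2 hr after compound transfer to Tet-on ROR gamma CHO cells.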

Assay [5] has as its target Nuclear receptor ROR-gamma (Homo sapiens) (UniProt P51449). As to the kind of experiment: qHTS assay to identify small molecule antagonists of the retinoid-related orphan receptor gamma (ROR-gamma) signaling pathway (AID 1159521; also: nearly all actives have a fitted effect of over 50% in size; also: potency is read from the fitted curve at half-maximal effect;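 as to activity change, negative = inhibition: CHO cells with doxycycline inducible ROR-gamma driving an RORE luciferase reporter; top concentration of the series differs between compounds; % is scaled to controls: 0 for no effect and ±100 for the full control effect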). The method, boiled down:
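Tet-on ROR-gamma CHO cells with ROR response element-luciferase reporter; compounds added 2 hr before 1 uM doxycycline induction, then 16 hr at 37 C. Antagonism scored as decreased ONE-Glo luminescence.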

Assay [6] in a line: qHTS assay to identify small molecule agonists of the AP-1 signaling pathway - cell viability counter screen (AID 1159525; calls by dose curve; also: nearly all actives have a fitted effect of over 55% in size). Summed up: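 Luminescent ATP readout (Cell Titer Glo, 30 min RT), normalised to DMSO and tetra n-octyl ammonium bromide controls. Cells were ME-180 AP-1-bla in 0.5% dialyzed FBS Opti-MEM, with a 5 h, 37 °C compound exposure.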
A short description of assay [7]: qHTS assay to identify small molecule agonists of the AP-1 signaling pathway (AID 1159526; calls by dose curve; also: % is scaled to controls: 0 for no effect and ±100 for the full control effect).
Assay [8] concerns the target Retinoic acid receptor RXR-alpha (Homo sapiens) (UniProt P19793). As to the kind of experiment: qHTS assay to identify small molecule agonists of the RXR signaling pathway (AID 1159527; calls by dose curve; also: % is scaled to controls: 0 for no effect and ±100 for the full control effect; nearly all actives have a fitted effect of over 35% in size). Summed up: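 GeneBLAzer RXR-alpha-UAS-bla HEK 293T cells in 2% charcoal-stripped FBS medium were exposed to compounds for 16 hr at 37 C in agonist mode. Beta-lactamase reporter read as 460/530 nm FRET ratio after 2 hr substrate loading.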

Assay [9] in a line: qHTS assay to identify small molecule agonists of the RXR signaling pathway - cell viability counter screen (AID 1159529). Also: % is scaled to controls: 0 for no effect and ±100 for the full control effect; nearly all actives have a fitted effect of over 50% in size. Summed up:
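RXR-alpha-UAS-bla HEK 293T cells in medium with 2% charcoal-stripped FBS were pre-incubated 5 hr, then compound-treated 16 hr at 37 C. Viability was read by CellTiter-Glo luminescence in the same wells as the beta-lactamase assay, with tetraoctyl ammonium bromide as positive control.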

The nature of assay [10]: qHTS assay to identify small molecule antagonists of the retinoid acid receptor (RAR) signaling pathway - cell viability counter screen (AID 1159551). Also: % is scaled to controls: 0 for no effect and ±100 for the full control effect; nearly all actives have a fitted effect of over 35% in size. Summed up: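 Following overnight attachment, C3RL4 reporter cells received DMSO-dissolved compounds and then retinol (1 uM final). Six hours later at 37 C, ATP content was measured by CellTiter-Glo luminescence.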
The nature of assay [11]: qHTS assay to identify small molecule antagonists of the retinoic acid receptor (RAR) signaling pathway (AID 1159552). Summed up: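 Retinol signaling pathway inhibitors screened in C3RL4 RARE-luciferase reporter cells seeded overnight at 37 C, then compounds added with 1 uM (final) retinol as pathway substrate. After 6 hr at 37 C, luciferase luminescence read after 30 min at room temperature.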

A short description of assay [12]: qHTS assay to identify small molecule agonists of the retinoic acid receptor (RAR) signaling pathway (AID 1159553). Also: potency is read from the fitted curve at half-maximal effect. As to conditions: C3RL4 RARE luciferase reporter, agonist, 6 h; activation: at 73.3 µM (top of the series) unless noted. The method, boiled down:
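Cell line C3RL4, RARE luciferase reporter. Treatment: compounds in DMSO, 6 hr, 37 C, 5% CO2, after overnight plating. Detection: luminescence, 30 min RT after reagent.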

The nature of assay [13]: qHTS assay to identify small molecule agonists of the endoplasmic reticulum stress response signaling pathway - cell viability counter screen (AID 1159517; calls by dose curve). Summed up:
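HeLa cells carrying an ESRE-driven beta-lactamase reporter receive compound for 5 hr at 37 C. Cell viability is then gauged with CellTiter-Glo by luminescence, 30 min at room temperature.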

A short description of assay [14]: qHTS assay to identify small molecule antagonists of the vitamin D receptor (VDR) signaling pathway - cell viability counter screen (AID 743225). The method, boiled down: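 VDR-UAS-bla HEK 293T cells were plated and incubated 4 h at 37C, then dosed with compound plus 3 nM (final) 1-alpha,25-dihydroxyvitamin D3 for 16 h. After the 2 h beta-lactamase read, viability in the same wells was read as CellTiter-Glo luminescence after 30 min at room temperature.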

The structures appear in SMILES notation. Records with an inconclusive call do not appear. A number with no mark means an inactive call. Calls of active or inactive are those of the source. Unless noted, calls follow the shape of the dose curve; as a rule, active = well fitted curve in the direction sought with a large enough effect in the repeat runs; inconclusive = weak or mixed curves; inactive = no such curve, though single readings can be large; an effect the other way counts as inactive or inconclusive.

Retinoic acid receptor RXR-alpha (Homo sapiens), sequence (P19793 whole entry, looked up): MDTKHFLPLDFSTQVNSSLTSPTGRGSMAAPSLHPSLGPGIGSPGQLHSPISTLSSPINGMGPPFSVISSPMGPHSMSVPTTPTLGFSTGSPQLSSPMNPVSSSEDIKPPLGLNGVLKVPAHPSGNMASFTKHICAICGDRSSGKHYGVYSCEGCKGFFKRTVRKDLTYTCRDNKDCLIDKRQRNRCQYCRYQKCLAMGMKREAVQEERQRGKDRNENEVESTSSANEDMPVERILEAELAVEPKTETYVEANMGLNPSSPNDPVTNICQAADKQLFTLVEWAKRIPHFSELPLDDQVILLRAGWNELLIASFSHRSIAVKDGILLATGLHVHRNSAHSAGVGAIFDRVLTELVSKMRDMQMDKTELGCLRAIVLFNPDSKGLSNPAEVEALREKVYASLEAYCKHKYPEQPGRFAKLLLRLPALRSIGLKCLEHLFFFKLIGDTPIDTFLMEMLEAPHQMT

Take `Cc1ccc(-c2ccccc2)cc1`: the Potency result in assay [1], in [2], in [3], in [4], in [5] and in [6] was “inactive” in each case. In addition, the Potency entry in [7], in assay [8], in assay [9], in assay [10], in assay [11] and in assay [12] was “inactive” in each case.

Consider `CCO[C@@H]1O[C@H](C(COCc2ccccc2)OCc2ccccc2)[C@H](OCc2ccccc2)[C@H]1O` (stereo partly specified), for which the Potency result in assay [1], in [3], in assay [13] and in [10] was “inactive” in each case. Also, in assay [2], the Potency is 21.3 µM (active).

`CCCCNS(=O)(=O)c1ccc(C)cc1`: the Potency entry in assay [1], in [14], in assay [2], in [3], in assay [4] and in [5] was “inactive” each time. Also, the Potency entry in [6], in assay [7], in [8], in assay [9], in assay [10] and in assay [11] was “inactive” throughout. Moreover, the Potency result in assay [12] is “inactive”.

With `CC(C)(C)CC(C)(C)c1ccc(Nc2ccc(C(C)(C)CC(C)(C)C)cc2)cc1`, the activity change, negative = cytotoxicity is 10.9% [at 5.95 µM] in [1], 2.3% [at 6.97 µM] in assay [9] and 0.648% [at 8.39 µM] in assay [10]. Besides, the viability change, negative = cytotoxic in [14] is 20.6% [at 6.95 µM]; in assay [6], -3.55% [at 6.97 µM]. Besides, the activity, negative = cytotoxic in [2] was -7.48% [at 6.95 µM]. Moreover, the activation in assay [3] is -2.77% [at 6.95 µM]; in [7] it was 15.6% [at 6.97 µM]; in assay [8], 3.93% [at 6.98 µM]; in [12] it was -3.08% [at 8.36 µM]. For the same molecule, in assay [4], the activity, negative = cytotoxicity is -0.0922% [at 8.39 µM]. For the same molecule, the activity change, negative = inhibition in assay [5] was 1.61% [at 8.39 µM]. Further, the activity, negative = inhibition in assay [11] is -23.1% [at 8.39 µM].

`O=C(O)c1cc(=O)c2ccccc2o1`: the Potency entry in assay [1], in assay [14], in assay [2], in [3], in assay [4] and in [5] was “inactive” throughout. The Potency entry in [6], in assay [7], in [8], in assay [9], in assay [10] and in assay [11] was “inactive” throughout. Also, the Potency entry in assay [12] was “inactive”.

For `CC(C)CCOC(=O)/C=C/c1ccccc1`, the Potency result in assay [1], in [14], in [2], in [3], in assay [4] and in [5] was “inactive” in each case. Further, the Potency result in assay [6], in assay [7], in assay [8], in [9], in assay [10] and in assay [11] was “inactive” throughout. Further, in assay [12], the Potency was 10.9 µM (active).

As for `CCCC[P+](C)(CCCC)CCCC`, the Potency result in assay [1], in assay [14], in [2], in assay [3], in assay [4] and in [5] was “inactive” throughout. In addition, the Potency entry in assay [6], in [7], in assay [8], in assay [9], in [10] and in assay [11] was “inactive” throughout. Moreover, the Potency result in assay [12] was “inactive”.

In the case of `CC[N+](CC)(CC)CCOC(=O)C(C1CCCC1)C1CCCC1`, the Potency result in [1], in assay [14], in assay [2], in assay [3], in [4] and in assay [5] was “inactive” each time. The Potency entry in assay [6], in assay [7], in assay [8], in assay [9], in assay [10] and in [12] was “inactive” in each case.

On to `Cc1ccc(C(=O)O)cc1`, for which the Potency entry in [1], in assay [2], in [3], in assay [4], in assay [5] and in [6] was “inactive” throughout. The Potency entry in assay [7], in assay [8], in [9], in assay [10] and in assay [12] was “inactive” each time.

In the case of `Cc1cc(-c2ccc(N=Nc3cc(S(=O)(=O)O)c4ccccc4c3N)c(C)c2)ccc1N=Nc1cc(S(=O)(=O)O)c2ccccc2c1N`, the Potency result in assay [2], in [3], in assay [4], in assay [6], in [7] and in assay [8] was “inactive” throughout. The Potency result in assay [9], in assay [10], in assay [11] and in assay [12] was “inactive” in each case. The Potency in [5] was 30.8 µM (active).
